# Measurements taken from the supplement of paper PMC11732987, “Enantioselective OTUD7B fragment discovery through chemoproteomics screening and high-throughput optimisation” (Communications Chemistry, 2025).
# Unmarked numbers belong to inactive results.
# Columns and labels:
# Assay in all cases: log2 ratio of Biotin-Ahx-Ub-VS probe labelling (fragment/DMSO); higher = less target engagement (more negative = stronger competition), active = hit call of the paper (q ≤ 0.05, log2 ratio ≤ -1)
# Details in all cases: compound concentration: 200 uM; treatment time: 3 h
# [1] = target: T1, OTUD6B (UniProt Q8N6M0)
# T1 sequence (whole entry): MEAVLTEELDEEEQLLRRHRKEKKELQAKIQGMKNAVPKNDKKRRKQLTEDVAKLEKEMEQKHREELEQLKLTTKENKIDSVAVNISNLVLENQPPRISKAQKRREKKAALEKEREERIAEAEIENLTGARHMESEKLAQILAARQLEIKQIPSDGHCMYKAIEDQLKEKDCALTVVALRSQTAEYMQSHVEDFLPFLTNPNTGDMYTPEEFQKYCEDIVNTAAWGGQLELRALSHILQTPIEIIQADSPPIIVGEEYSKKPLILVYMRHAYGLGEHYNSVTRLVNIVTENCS
# Outline: (§1)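 Global-median-normalised Spectronaut label-free quantities were compared by unpaired t-test, and values are average log2 ratios of fragment over vehicle. Only proteins with ≥2 unique peptides were used. HEK293T lysate (495 µg per sample) was treated in triplicate with fragment at 200 µM or vehicle for 3 h and then with Biotin-Ahx-Ub-VS at 0.5 µM final for 1 h. Labelled DUBs were then NeutrAvidin-enriched, digested with LysC and trypsin, and run by diaPASEF LC-MS/MS.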
# [2] = target: T2, OTUD7B (UniProt Q6GQQ9)
# T2 sequence (whole entry): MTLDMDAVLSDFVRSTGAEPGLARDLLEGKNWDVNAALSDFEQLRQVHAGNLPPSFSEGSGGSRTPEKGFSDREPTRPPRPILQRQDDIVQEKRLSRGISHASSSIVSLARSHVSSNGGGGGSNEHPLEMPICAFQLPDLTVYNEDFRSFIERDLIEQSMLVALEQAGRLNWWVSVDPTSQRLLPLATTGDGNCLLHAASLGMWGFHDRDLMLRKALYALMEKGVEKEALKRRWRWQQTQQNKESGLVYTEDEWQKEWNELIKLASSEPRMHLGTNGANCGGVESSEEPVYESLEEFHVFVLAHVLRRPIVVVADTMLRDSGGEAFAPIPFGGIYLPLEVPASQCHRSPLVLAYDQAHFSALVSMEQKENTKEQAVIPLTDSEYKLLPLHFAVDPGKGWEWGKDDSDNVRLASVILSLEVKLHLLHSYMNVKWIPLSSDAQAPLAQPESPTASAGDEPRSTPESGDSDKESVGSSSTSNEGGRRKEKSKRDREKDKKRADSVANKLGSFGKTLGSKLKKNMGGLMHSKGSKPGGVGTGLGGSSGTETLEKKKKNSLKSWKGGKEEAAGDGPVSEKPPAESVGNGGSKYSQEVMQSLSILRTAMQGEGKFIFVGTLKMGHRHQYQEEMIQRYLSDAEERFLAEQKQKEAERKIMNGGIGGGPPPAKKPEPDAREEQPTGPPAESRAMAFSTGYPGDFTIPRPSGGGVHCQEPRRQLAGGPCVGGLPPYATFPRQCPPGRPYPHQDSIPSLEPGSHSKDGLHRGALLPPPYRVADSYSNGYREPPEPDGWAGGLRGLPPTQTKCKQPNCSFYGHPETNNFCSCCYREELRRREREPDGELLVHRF
# Outline: as §1
# [3] = target: PRPF8 (UniProt Q6P2Q9)
# Outline: as §1
# [4] = target: T3, PSMD7 (UniProt P51665)
# T3 sequence (whole entry): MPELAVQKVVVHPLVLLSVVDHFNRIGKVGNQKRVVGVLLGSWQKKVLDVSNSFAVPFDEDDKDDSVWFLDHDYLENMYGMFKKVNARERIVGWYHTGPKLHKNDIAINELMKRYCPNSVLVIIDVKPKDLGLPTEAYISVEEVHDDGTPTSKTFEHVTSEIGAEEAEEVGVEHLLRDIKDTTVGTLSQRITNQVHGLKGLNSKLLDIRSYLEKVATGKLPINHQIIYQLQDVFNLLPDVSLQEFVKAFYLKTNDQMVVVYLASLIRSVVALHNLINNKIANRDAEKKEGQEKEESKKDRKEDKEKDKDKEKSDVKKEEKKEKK
# Outline: as §1
# [5] = target: UCHL1 (UniProt P09936)
# Outline: as §1
# [6] = target: T4, UCHL3 (UniProt P15374)
# T4 sequence (whole entry): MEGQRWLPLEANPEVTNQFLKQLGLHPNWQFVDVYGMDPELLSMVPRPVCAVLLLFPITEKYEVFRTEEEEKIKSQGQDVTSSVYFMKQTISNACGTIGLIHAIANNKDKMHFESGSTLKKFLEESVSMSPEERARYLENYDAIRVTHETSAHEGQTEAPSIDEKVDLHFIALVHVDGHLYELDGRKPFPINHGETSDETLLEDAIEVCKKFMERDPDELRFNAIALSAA
# Outline: as §1
# [7] = target: T5, UCHL5 (UniProt Q9Y5K5)
# T5 sequence (whole entry): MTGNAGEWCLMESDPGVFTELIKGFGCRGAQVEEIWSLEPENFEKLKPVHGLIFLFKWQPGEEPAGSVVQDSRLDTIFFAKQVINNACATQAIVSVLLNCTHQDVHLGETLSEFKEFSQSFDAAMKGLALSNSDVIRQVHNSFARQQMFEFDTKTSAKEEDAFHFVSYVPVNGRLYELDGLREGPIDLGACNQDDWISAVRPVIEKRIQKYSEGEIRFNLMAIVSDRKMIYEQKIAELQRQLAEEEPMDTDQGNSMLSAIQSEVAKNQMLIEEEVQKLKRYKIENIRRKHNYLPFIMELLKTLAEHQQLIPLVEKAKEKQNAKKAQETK
# Outline: as §1
# [8] = target: USP10 (UniProt Q14694)
# Outline: as §1
# [9] = target: T6, USP15 (UniProt Q9Y4E8)
# T6 sequence (whole entry): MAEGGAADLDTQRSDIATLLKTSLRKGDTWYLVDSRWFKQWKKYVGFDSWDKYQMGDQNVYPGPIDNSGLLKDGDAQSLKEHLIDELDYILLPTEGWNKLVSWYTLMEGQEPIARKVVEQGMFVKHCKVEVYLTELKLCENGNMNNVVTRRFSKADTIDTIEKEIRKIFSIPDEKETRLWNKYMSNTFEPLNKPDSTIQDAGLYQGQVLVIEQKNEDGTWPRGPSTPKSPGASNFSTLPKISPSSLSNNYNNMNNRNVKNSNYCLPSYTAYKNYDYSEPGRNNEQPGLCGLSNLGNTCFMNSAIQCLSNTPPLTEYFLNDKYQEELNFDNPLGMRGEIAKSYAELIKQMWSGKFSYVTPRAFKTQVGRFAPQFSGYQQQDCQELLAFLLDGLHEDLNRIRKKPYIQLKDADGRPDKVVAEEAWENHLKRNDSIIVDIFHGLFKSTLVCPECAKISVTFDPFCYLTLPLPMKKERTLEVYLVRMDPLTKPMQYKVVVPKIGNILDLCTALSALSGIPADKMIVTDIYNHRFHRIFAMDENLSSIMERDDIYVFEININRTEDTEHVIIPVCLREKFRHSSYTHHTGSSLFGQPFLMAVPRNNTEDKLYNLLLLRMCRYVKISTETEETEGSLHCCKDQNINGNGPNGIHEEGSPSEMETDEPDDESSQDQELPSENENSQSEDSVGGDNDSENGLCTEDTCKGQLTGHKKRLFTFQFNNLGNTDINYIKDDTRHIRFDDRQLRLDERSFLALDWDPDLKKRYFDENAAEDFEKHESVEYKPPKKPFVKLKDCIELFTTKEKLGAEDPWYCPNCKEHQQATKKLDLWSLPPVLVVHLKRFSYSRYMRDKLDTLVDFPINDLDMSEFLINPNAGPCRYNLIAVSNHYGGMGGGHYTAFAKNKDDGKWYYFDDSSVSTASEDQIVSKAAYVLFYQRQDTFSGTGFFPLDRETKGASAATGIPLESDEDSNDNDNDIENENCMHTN
# Outline: as §1
# [10] = target: USP16 (UniProt Q9Y5T5)
# Outline: as §1
# Chain of UCHL1 (P09936 whole entry, looked up): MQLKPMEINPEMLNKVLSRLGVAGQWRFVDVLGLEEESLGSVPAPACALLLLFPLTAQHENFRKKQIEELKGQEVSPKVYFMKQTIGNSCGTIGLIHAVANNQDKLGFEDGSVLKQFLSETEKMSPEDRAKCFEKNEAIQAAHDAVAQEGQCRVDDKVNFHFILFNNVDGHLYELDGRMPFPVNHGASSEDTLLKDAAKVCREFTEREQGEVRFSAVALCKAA
# Chain of USP10 (Q14694 whole entry): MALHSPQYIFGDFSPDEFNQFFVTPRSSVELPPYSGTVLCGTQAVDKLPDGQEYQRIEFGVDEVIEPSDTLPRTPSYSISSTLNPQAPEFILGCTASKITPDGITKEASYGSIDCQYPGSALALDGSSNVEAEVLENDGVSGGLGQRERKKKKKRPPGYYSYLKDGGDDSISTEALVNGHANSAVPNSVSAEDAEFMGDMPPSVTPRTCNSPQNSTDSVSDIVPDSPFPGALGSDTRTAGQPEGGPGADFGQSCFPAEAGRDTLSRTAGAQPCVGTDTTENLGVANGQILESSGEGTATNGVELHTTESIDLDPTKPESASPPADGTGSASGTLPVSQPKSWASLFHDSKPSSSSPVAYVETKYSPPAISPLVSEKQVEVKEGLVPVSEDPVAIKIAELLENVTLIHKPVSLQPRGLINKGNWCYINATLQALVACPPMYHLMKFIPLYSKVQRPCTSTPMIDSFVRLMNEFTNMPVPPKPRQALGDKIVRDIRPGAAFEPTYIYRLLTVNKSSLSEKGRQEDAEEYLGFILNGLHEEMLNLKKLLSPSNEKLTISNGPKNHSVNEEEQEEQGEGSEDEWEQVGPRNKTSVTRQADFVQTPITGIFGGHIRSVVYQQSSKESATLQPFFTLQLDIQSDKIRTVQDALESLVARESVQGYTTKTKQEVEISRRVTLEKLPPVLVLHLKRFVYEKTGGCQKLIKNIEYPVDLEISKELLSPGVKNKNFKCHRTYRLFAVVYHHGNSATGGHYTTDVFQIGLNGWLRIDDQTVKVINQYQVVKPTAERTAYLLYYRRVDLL
# Chain of USP16 (Q9Y5T5 whole entry, looked up): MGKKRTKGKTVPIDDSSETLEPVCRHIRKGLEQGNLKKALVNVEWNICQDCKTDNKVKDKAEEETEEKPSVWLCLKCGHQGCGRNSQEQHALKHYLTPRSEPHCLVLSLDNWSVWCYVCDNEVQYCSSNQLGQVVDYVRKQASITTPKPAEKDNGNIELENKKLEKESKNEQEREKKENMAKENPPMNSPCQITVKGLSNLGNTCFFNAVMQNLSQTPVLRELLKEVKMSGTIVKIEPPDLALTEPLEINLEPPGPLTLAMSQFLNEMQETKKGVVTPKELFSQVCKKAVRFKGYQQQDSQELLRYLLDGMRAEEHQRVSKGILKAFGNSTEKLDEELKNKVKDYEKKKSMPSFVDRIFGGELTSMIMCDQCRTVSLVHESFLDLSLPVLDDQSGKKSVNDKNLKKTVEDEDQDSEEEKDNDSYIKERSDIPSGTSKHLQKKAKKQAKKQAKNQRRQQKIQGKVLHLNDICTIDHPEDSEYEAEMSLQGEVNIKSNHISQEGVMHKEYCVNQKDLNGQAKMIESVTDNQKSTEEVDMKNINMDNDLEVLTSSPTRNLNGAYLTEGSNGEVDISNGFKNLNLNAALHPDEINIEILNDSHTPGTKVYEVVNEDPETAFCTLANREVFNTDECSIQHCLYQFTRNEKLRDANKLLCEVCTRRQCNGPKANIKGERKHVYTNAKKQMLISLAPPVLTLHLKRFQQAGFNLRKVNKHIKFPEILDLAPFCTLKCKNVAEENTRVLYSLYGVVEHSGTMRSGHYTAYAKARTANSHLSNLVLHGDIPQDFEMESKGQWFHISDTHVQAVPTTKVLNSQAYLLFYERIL
smiles,measurement,setting,value
Cc1ccc(N(C(=O)CCl)C2C=CS(=O)(=O)C2)cc1 (stereo not given),log2 ratio of Biotin-Ahx-Ub-VS probe labelling,[1],0.181
same,log2 ratio of Biotin-Ahx-Ub-VS probe labelling,[2],-0.0624
same,log2 ratio of Biotin-Ahx-Ub-VS probe labelling,[3],0.0782
same,log2 ratio of Biotin-Ahx-Ub-VS probe labelling,[4],-0.0467
same,log2 ratio of Biotin-Ahx-Ub-VS probe labelling,[5],-1.28 (active)
same,log2 ratio of Biotin-Ahx-Ub-VS probe labelling,[6],0.419
same,log2 ratio of Biotin-Ahx-Ub-VS probe labelling,[7],-0.13
same,log2 ratio of Biotin-Ahx-Ub-VS probe labelling,[8],-0.0181
same,log2 ratio of Biotin-Ahx-Ub-VS probe labelling,[9],-0.145
same,log2 ratio of Biotin-Ahx-Ub-VS probe labelling,[10],0.19
